Reference: PubChem BioAssay (NCI)
Compounds without any hit were thinned out: in the full panel of roughly 83,000, 20% have a hit.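 Single-concentration screen, 48 h exposure, 96-well plates. Endpoint: percent growth. Below 10 = active.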 A number with no mark means an inactive call. Activity calls are given as the source filed them.

tested on: HL-60(TB) leukemia; assay: NCI-60 one-dose screen, 48 h (100 = growth as untreated, 0 = no growth, -100 = all killed); conditions: 10 µM unless noted

With Nc1cccc2c(=S)c3ccccc3[nH]c12 as the compound, how does the growth read?
The growth was 107%.

How did the growth turn out when O=C(CSC(=S)N1CCCCC1)Nc1ccccc1 was run?
Its growth is 100%.

With OC1OC(COC(c2ccccc2)(c2ccccc2)c2ccccc2)C(O)C(O)C1O (stereo unspecified) as the compound, how does the growth read?
The growth was 97.4%.

For COP(=O)(OC)C(c1ccccc1)(c1ccccc1)c1ccccc1, which growth is on record?
The growth was 45.3%.

Which growth does the source give for CN1CCN(Cc2ccc(NC(=O)c3cncc(C#Cc4c(N)ncc5c(F)cccc45)c3)cc2C(F)(F)F)CC1 here?
The growth was -60.4% (active).

How did the growth turn out when BrC1CC(Br)c2c1c1c(c3c2C(Br)CC3Br)C(Br)CC1Br (stereo unspecified) was run?
Its growth is 55.7%.

Which growth does the source give for O=C1c2ccccc2-c2c1c1ccncc1c(=O)n2CCCn1ccnc1 here?
The growth was 35.7%.

Which growth does the source give for COc1ccc(OC)c(/C=C/C(=O)N/N=C/c2ccccc2)c1 here?
Its growth is 46.3%.

With COCCCNC(=O)c1nnn2c1nc(N)c1cc(Cl)ccc12 as the compound, how does the growth read?
Its growth is 93.7%.

Which growth does the source give for c1ccc(-c2nn(-c3ccccc3)[n+](-c3cccc4ccccc34)n2)cc1 here?
The growth was -25.8% (active).

With O=C(CNC(=O)c1cccc2ccccc12)Nc1ccccc1Oc1ccccc1 as the compound, how does the growth read?
Its growth is 7.14% (active).

CCn1cc(-c2cc(-c3ccc(Cl)cc3)nc(N)n2)c(-c2ccc(Br)cc2)n1 was tested. Which growth did it give?
The growth was 77.7%.

How did the growth turn out when CC1(c2ccccc2)NC(=O)N(NC(=O)CSc2nc(-c3cccs3)nc3ccccc23)C1=O (stereo unspecified) was run?
The growth was 91.6%.

With O=C(N/N=C/c1ccc(O)cc1O)c1cccnc1 as the compound, how does the growth read?
The growth was -17.2% (active).

O=C(CSc1nccc(Nc2cccc3ccccc23)n1)c1ccc(Cl)cc1 was tested. Which growth did it give?
Its growth is 99.2%.

How did the growth turn out when COC(=O)[C@@H]1CC[C@]2(C)[C@H](CC[C@@H]3O[C@@]32C)[C@@]1(C)CC(=O)c1ccoc1 was run?
The growth was 89.8%.
